GLP1R cytotox: qHTS of GLP-1 Receptor Inverse Agonists: Cytotox Screen; HEK293 cAMP-luciferase reporter cells, luminescence, 24 h; Potency, µM (series often up to 38.3 µM), usual class: inhibitors; 0.13% of 410,000 active;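 also: loss of luciferase light is scored as toxicity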
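MLSMR compounds, 24 hr on cells at 37 deg C/5% CO2; luminescence after luciferase reagent (12 min RT). Inhibition counted as the undesired cytotoxic outcome.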
GLP1R ag: qHTS of GLP-1 Receptor Agonists | Glucagon-like peptide 1 receptor (Homo sapiens), P43220 | 0.007% of 380,000 active | Potency, µM (doses to about 45.6 µM), actives largely listed as activators | HEK293 GLP-1R CRE-luciferase, luminescence, 4-6 h; cells express a hypersensitive GLP-1R form
PTHR1 agonist: qHTS for PTHR1 Agonists: Primary Screen. Parathyroid hormone/parathyroid hormone-related peptide receptor (Homo sapiens), Q03431. Potency, µM (series often up to 115 µM), most hits filed as activators. 0.075% of 410,000 active. AID 743266, 2014. HEK293 GP2 PTHR1 cells, GloSensor cAMP luminescence, 1 h; also: nearly all actives have a fitted effect of over 55% in size
Target sequence (Q03431 whole entry, looked up): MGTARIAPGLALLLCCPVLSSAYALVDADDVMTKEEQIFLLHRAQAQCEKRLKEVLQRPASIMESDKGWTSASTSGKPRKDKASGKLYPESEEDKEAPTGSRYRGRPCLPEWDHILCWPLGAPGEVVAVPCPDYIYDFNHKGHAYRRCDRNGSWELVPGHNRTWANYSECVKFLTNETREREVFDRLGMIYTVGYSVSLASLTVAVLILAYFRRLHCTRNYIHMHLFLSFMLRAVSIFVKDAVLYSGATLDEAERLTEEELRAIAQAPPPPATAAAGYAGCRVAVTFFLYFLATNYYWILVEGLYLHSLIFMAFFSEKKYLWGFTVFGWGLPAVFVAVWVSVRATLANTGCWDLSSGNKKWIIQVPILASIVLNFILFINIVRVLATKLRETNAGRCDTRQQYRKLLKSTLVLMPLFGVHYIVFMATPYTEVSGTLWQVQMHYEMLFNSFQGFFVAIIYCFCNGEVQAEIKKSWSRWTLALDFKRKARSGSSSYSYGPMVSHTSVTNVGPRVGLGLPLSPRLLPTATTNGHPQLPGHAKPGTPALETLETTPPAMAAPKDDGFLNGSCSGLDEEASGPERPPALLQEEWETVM
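HEK-293-derived GP2 cells expressing PTHR1 and a GloSensor cAMP reporter, 3,000/well, plated overnight, given luciferin plus IBMX (each 0.5 mM as added) for 1 h at 37 °C, then compound for 1 h at 37 °C. Luminescence was read after 15 min at room temperature.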
GLP-1R inv ag: qHTS of GLP-1 Receptor Inverse Agonists (Inhibition Mode). Potency, µM (titrated, usually from 38.3 µM), most hits filed as inhibitors. Glucagon-like peptide 1 receptor (Homo sapiens), P43220. HEK293 GLP-1R CRE-luciferase, luminescence, 24 h; GLP-1R form is constitutively active. 1.6% of 410,000 active. AID 624417, 2012; also: nearly all actives have a fitted effect of over 55% in size
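Luminescence readout: a drop in cAMP-driven luciferase signal flags inverse agonism at a constitutively active GLP-1R stably expressed in HEK293. Compound exposure lasted 24 hr at 37 deg C, 5% CO2.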
LDHA block: qHTS assay for inhibitors of human lactate dehydrogenase; L-lactate dehydrogenase A chain (Homo sapiens), P00338; purified LDHA, NADH/diaphorase-resazurin fluorescence; hits give low values; activity change, % (values are at about 110 or 230 µM); 0.15% of 480,000 active; AID 1347041, 2019; in the data active = activity change below about -30%; inconclusive = mostly about -25% to -30%
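Remaining NADH was detected by diaphorase (0.133 mg/mL) converting 37 µM resazurin to fluorescent resorufin, read at 0 and 20 minutes. The preceding 5-minute room-temperature reaction used 2 nM LDHA, 0.2 mM sodium pyruvate and 0.06 mM NADH at pH 7.4.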
IDH1 R132H inh: qHTS for Inhibitors of mutant isocitrate dehydrogenase 1 (IDH1): qHTS; Isocitrate dehydrogenase [NADP] cytoplasmic (Homo sapiens), O75874; IDH1-R132H enzyme, NADPH consumption, diaphorase/resazurin fluorescence; Potency, µM (top dose mostly 76.6 µM), most hits filed as inhibitors; 0.093% of 390,000 active; AID 602179, 2012; also: nearly all actives have a fitted effect of over 65% in size
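IDH1-R132H (0.5 ug/mL) preincubated 30 min with compound, then NADPH (0.016 mM) and alpha-KG (2 mM) added; 80 min at RT, pH 7.5. Remaining NADPH coupled via diaphorase/resazurin to fluorescence (540/590 nm); concentration-response curves normalized to no-enzyme control.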
A number is an active result; 0 = inactive; ? = inconclusive; - = no result shown. Sampled rows, rich in hits. Any-hit rate of the full collection: about 1.7%. Unless noted, calls follow the shape of the dose curve; as a rule, active = well fitted curve in the direction sought with a large enough effect; inconclusive = small, poorly fitted or top-dose-only effect, or another doubt; inactive = no such curve, though single readings can be large; an effect the other way counts as inactive or inconclusive.

SMILES	GLP1R cytotox	GLP1R ag	PTHR1 agonist	GLP-1R inv ag	LDHA block	IDH1 R132H inh
COc1ccc(OCC(O)Cn2c(=N)n(Cc3ccccc3)c3ccccc32)cc1 (stereo unspecified)	7.94µM	0	?	?	0	0
CCCOc1cc(C)c(Cl)cc1S(=O)(=O)N(CC)CC	0	0	0	2.5µM	0	0
COc1ccc2c(-c3ccccc3)cc(N3CCOCC3)nc2c1	0	0	0	10µM	?	0
Cc1c(CC(=O)NCCCC(=O)O)c(=O)oc2cc3occ(-c4ccccc4)c3cc12	0	0	?	0	0	0
O=C(Nc1cc(S(=O)(=O)N2CCCCC2)ccc1N1CCOCC1)c1ccc(C(F)(F)F)cc1	0	0	0	?	0	0
CC(Sc1ccc2ccccc2n1)C(=O)Nc1ccc(C(F)(F)F)cc1 (stereo unspecified)	-	-	-	-	0	-
Cc1ccc(C)c(N2CCN(CCCNC(=O)Cn3cccc3C(=O)c3ccccc3)CC2)c1	0	0	0	5.01µM	0	0
CC(=O)c1c[nH]c(C(=O)NC(C)c2ccccc2Cl)c1 (stereo unspecified)	-	-	-	-	0	-
COc1ccc(-c2ccc(CCC(=O)NC(C)C)o2)cc1	-	-	-	-	0	-
Cc1ccc(NC(=O)c2c(-c3c(F)cccc3Cl)noc2C)cc1F	0	0	0	4µM	0	0
Cc1noc(C)c1CS(=O)(=O)c1ccccc1Br	-	-	-	-	0	-
O=C(Nc1ccc(Br)cc1)c1ccc(F)c(S(=O)(=O)N2CCc3ccccc32)c1	0	-	0	4.47µM	0	0
O=C(NC12CC3CC(CC(C3)C1)C2)C1CCCc2ccccc21 (stereo unspecified)	-	-	-	-	0	-
CC1CC(C)CN(S(=O)(=O)c2ccc(C(=O)NCc3ccc4c(c3)OCO4)cc2)C1 (stereo unspecified)	0	0	0	10µM	0	0
ClCC(Cl)C[n+]1cccc2ccccc21 (stereo unspecified)	-	-	-	-	-47.2	-
C=CCOc1ccc(C=CC(=O)c2c(O)c(OC)c(OC)c(OC)c2OC)cc1	0	0	0	7.94µM	0	0
CCN(CC)CCN(Cc1cc2cc(C)ccc2[nH]c1=O)C(=O)Nc1ccccc1OC	?	0	0	13µM	0	0
Cc1ccc(C(C)(C)C)cc1S(=O)(=O)Nc1nc2ccccc2nc1Cl	0	0	0	10µM	0	0
Cc1ccc(F)c([C@H]2[C@H]3C=CC[C@@H](C)[C@@H]3C(=O)N2Cc2ccccc2)c1	0	0	0	10µM	0	0
CCN1C/C(=C\c2cccc([N+](=O)[O-])c2)C(=O)/C(=C/c2cccc([N+](=O)[O-])c2)C1	5.01µM	0	0	?	0	0
Cc1ccc(C)c(C(=O)Cn2ncc(Cl)c(Cl)c2=O)c1	10µM	0	0	0	0	0
COc1cccc2cc(C(=O)NC3CC4CCC3C4)oc12 (stereo unspecified)	0	0	0	10µM	0	0
O=C(C1=C(c2ccccc2)SCCO1)N(Cc1cccs1)C1CCS(=O)(=O)C1 (stereo unspecified)	-	-	-	-	0	-
Cc1ccc(C2CC3CC2C(C(=O)O)C3C(=O)O)cc1C (stereo unspecified)	-	-	-	-	0	-
CC(C)C(NC(=O)Cc1ccccc1)C(=O)N1CCCC1 (stereo unspecified)	-	-	-	-	0	-
SMILES	GLP1R cytotox	GLP1R ag	PTHR1 agonist	GLP-1R inv ag	LDHA block	IDH1 R132H inh
CN(CC(=O)NCCc1ccc(F)cc1)Cc1ccc(Br)cc1	0	0	0	10µM	0	0
O=C(NC1CC2CCCC(C1)N2C(=O)Nc1ccc(Cl)c(C(F)(F)F)c1)C1CC1 (stereo unspecified)	0	0	0	10µM	0	0
COc1cc(/C=N/NC(=S)NC2CC3CC2C2C=CCC32)ccc1O (stereo unspecified)	4.47µM	?	0	?	0	0
CC(C)(C)C(=O)/C(C#N)=C\c1ccc(C#N)cc1	-	-	-	-	0	-
Cc1ccc(CNc2ncnc3c2c(-c2ccccc2)cn3-c2ccccc2)cc1	0	-	0	?	0	0
COc1cc(C)c(S(=O)(=O)N2CCN(c3cc(N4CCCC4)nc(C)n3)CC2)cc1C	-	-	-	-	0	-
COC(=O)N/N=C/c1ccc(-c2ccc(C)c(Cl)c2)o1	0	0	0	0	0	0
O=C(NNc1cc(Cl)cc(Cl)c1)C1CCC1	0	0	0	5.6µM	0	0
Cc1cccc(NC(=O)CN(C)C(=O)c2ccc(N3CCCCCC3)c([N+](=O)[O-])c2)c1C	0	0	0	11µM	0	0
c1ccc(-c2cnc(SCCN3CCOCC3)n2CC2CCCO2)cc1 (stereo unspecified)	0	0	0	0	-32	0
Cc1cccc(C(=O)NCCCN(C)CC(F)(F)F)n1	-	-	-	-	-31	-
Oc1ccc(Cc2ccccc2)c2cccnc12	0	0	0	6.3µM	0	0
N#CCC(=O)N/N=C\c1cccc(OC/C=C/c2ccccc2)c1	0	0	0	3.2µM	0	0
CCN(CC)CCNC(=O)c1ccc(NC(=O)c2cn(-c3ccccc3)nc2-c2cccs2)cc1	0	0	0	?	0	0
CCCOCc1ccc(O)c2ncccc12	0	0	0	?	0	0
COc1ccc(OC)c(-c2nnc3n2N=C(c2ccc(OC(F)F)c(OCC4CC4)c2)CS3)c1	-	?	0	-	0	-
COc1ccc(-c2nc(CSCC(=O)N3CCN(c4cccc(C)c4C)CC3)c(C)o2)cc1OC	0	-	0	10µM	0	0
Fc1ccc(-c2csc3ncnc(N4CCN(c5ccccc5)CC4)c23)cc1	0	0	0	13µM	0	0
Cc1c(C)c(C)c(S(=O)(=O)N2CCSCC2)c(C)c1C	?	0	0	0	0	0
O=C(CNc1ccc2c(c1)OCO2)N/N=C\c1cn(Cc2ccccc2)c2ccccc12	0	0	0	2.8µM	0	0
CCOC(=O)/C=C/C(=O)OCC(=O)c1ccc(Cl)s1	-	-	-	-	0	-
COc1cc(CNC(=O)c2ccc3nc(CCc4ccccc4)oc3c2)cc(OC)c1OC	0	-	0	11µM	0	0
CC1(C)c2ccccc2N2CC(=O)N[C@@]21/C=C/C=C/c1ccccc1	0	0	0	3.5µM	0	0
N#CC(C#N)=NNc1ccc(S(=O)(=O)N2CCCCC2)cc1	?	0	0	1.26µM	0	0
CCCCNC(=O)NCC(=O)NCCC	-	-	-	-	0	-

Screens deposited in PubChem by National Center for Advancing Translational Sciences (NCATS).
